Screening data: PubChem, National Center for Advancing Translational Sciences (NCATS)
Imprint erasure = qHTS Assay for Compounds that Induce Erasure of Genomic Imprints; mouse ES Peg3-LacZ reporter, beta-gal luminescence, 40 h; Potency, µM (top dose mostly 60.7 µM), for the others: at the highest dose activity change, positive = activation, usual class: activators; 110,000 compounds, 0.02% hits
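Imprint erasure is scored as LacZ activity from the silenced maternal Peg3 allele in feeder-free female ES cells cultured 40 h with LIF. Luminescence is normalized to in-plate negative controls and fitted to the Hill equation.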
p53ts 32C tox = qHTS Screen for Compounds that Selectively Target Cancer Cells with p53 Mutations: Cytotoxicity of p53ts Cells at the Permissive Temperature; H1299-p53A138V at 32C, ATP luminescence viability, 24 h; Potency, µM (highest dose often 46.1 µM), without a hit: at the top dose activity change, negative = cytotoxicity, usual class: cytotoxic; 130,000 compounds, 0.93% hits; AID 924, 2007;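 note: 0% = DMSO and -100% = full killing by reference compound; nearly all actives have a fitted effect of over 55% in size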
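Cells: H1299 p53ts (A138V), 600/well, pre-incubated 16–30 h at 37C. Cpd up to 46 uM, 24 h, 32C. Readout: ATPlite luminescence, 20 min RT. Normalization: DMSO vs tamoxifen 100 uM. AC50 by Hill equation.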
p53ts 39C kill = qHTS Screen for Compounds that Selectively Target Cancer Cells with p53 Mutations: Cytotoxicity of p53ts Cells at the Nonpermissive Temperature; H1299-p53A138V viability at 39C, ATP luminescence, 24 h; Potency, µM (top dose mostly 46.1 µM), without a hit: top-dose activity change, negative = cell killing, actives largely listed as cytotoxic; 130,000 compounds, 1.5% hits; note: % is set by controls: 0 for no effect and ±100 for the full control effect; nearly all actives have a fitted effect of over 55% in size
IkB signaling = IkB Signaling; ABC-DLBCL IkBa-CBG/CBR dual luciferase ratio, 4 h; response scale: scaled: untreated 0%, proteasome inhibitor 100%; Potency, µM (highest dose often 57.1 µM), for inactives: at the top dose IkBa stabilization activation; 110,000 compounds, 0.04% hits; active = well fitted curve in the direction sought with a large enough effect in the signal ratio, not every such curve was filed as active; inconclusive = small, poorly fitted or top-dose-only effect, or a change in a side signal; the % refers to the signal ratio;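 note: the direction sought is a rising ratio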
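In this assay, an IκBα–CBG68 fusion accumulates when IKK-driven degradation is blocked; native CBR normalizes for cell number. OCI-Ly3 cells were treated 4 h with compound and doxycycline, then green and red light read after Chroma-Glo addition.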
Numbers without * were called inactive; ? = inconclusive; / = no result shown; [ ] = another dose, or the depositor's remark. An excerpt weighted towards active compounds, which were near 1.7% of everything screened. Unless noted, calls come from the whole dose curve; as a rule, active = well fitted curve in the direction sought with a large enough effect; inconclusive = small, poorly fitted or top-dose-only effect, or another doubt; inactive = no such curve, though single readings can be large; an effect the other way counts as inactive or inconclusive. Potency is the fitted concentration of half-maximal effect.

SMILES	Imprint erasure	p53ts 32C tox	p53ts 39C kill	IkB signaling
CCOc1ccccc1NC(=O)c1sc2nc(-c3ccc(OC)cc3)ccc2c1N	-13%[10.9 µM]	6.3µM*	4µM*	-1%
COc1ccc(S(=O)(=O)Nc2cccc(-c3ccc(N4CCCCC4)nn3)c2)cc1F	-12%[10.9 µM]	13µM*	13µM*	-1%
Cc1ccc(C2c3c(-c4cc(C)ccc4O)n[nH]c3C(=O)N2Cc2ccco2)cc1 (stereo unspecified)	-6%[10.9 µM]	?	25µM*	?
Cc1cc(N2CCCCC2)n2ncc(-c3ccccc3)c2n1	-25%	13µM*	?	4%
COc1cc(-c2nc(-c3ccccn3)no2)cc(OC)c1OC	-23%	-24%	-21%	?
O=C(Nc1ccc2nc(-c3ccco3)[nH]c2c1)c1cccs1	-12%	10µM*	13µM*	9%
COc1ccccc1C(=O)Nc1ccc2c(c1)nc1n2CCSC1	-51%	4µM*	3.2µM*	6%
COc1ccc(CSc2nc3ncccc3[nH]2)cc1	/	16µM*	/	/
CC(=O)c1cccc(NC(=O)c2sc3nc4c(cc3c2N)CCCC4)c1	-15%[10.9 µM]	?	13µM*	?
CCCCCN=Cc1c(C)[nH]n(-c2nc3ccccc3s2)c1=O	-97%	1µM*	0.79µM*	?
Cc1ccccc1CCNC(=O)c1ccc2c(c1)nc1n2CCC(C)C1 (stereo unspecified)	-2%[10.9 µM]	13µM*	13µM*	-1%
CCOc1cc(C2C(C(=O)OC)=C(C)NC3=C2C(=O)c2ccccc23)c(Br)cc1O (stereo unspecified)	-11%[10.9 µM]	-10%	28%	1%
Cn1c(-c2ccccc2)cnc1SCc1nc2ccccc2c(=O)[nH]1	-50%	13µM*	?	1%
COc1ccc(NC(=O)CCCS(=O)(=O)c2nc(-c3ccccc3OC)cc(C(F)(F)F)n2)c(OC)c1	-19%[10.9 µM]	?	?	?
CCCCCn1c(=O)[nH]c2cc(C(=O)Nc3ccc(F)c(F)c3)ccc2c1=O	8%[10.9 µM]	8%	23%	-4%
O=S(=O)(Nc1cccc(-c2ccc(N3CCCCC3)nn2)c1)c1cccc(F)c1	-16%[10.9 µM]	10µM*	?	-2%
COc1ccc(NC(=O)Cn2c(=O)n(-c3ccccc3)c(=O)c3c4c(sc32)CCCC4)cc1	8%[10.9 µM]	?	25µM*	?
COc1ccc(NC(=O)c2oc3ccc4c(c3c2C)C(=O)CC(C)(C)O4)cc1OC	?	10µM*	4µM*	?
Cc1ccc(C)c(Cn2c3ccccc3c3cnn(CC(=O)NC(C)CCc4ccccc4)c(=O)c32)c1 (stereo unspecified)	11%[10.9 µM]	-27%	5µM*	2%
Cc1ccc2nc(-c3cccnc3)oc2c1	-71%	?	?	-2%
CC(C)(C)OC(=O)[C@H]([C@@H]1N[C@@H](C(=O)O)C(C)(C)S1)N1C(=O)c2ccccc2C1=O	/	6%[9.22 µM]	9%[9.22 µM]	1%[11.4 µM]
COc1ccc(-n2nnc(C(=O)Nc3ccccc3F)c2N)cc1	-35%[10.9 µM]	-15%	18%	?
Cc1cc(C(=O)COC(=O)c2n[nH]c3ccccc23)c(C)n1C	-64%	2.5µM*	3.2µM*	?
COc1ccccc1CNc1cc(-c2ccccc2C)ncn1	-12%	?	-26%	13%[11.4 µM]
Cc1cccc(N(C)C(CNS(=O)(=O)c2ccccc2)c2ccccc2)c1 (stereo unspecified)	-12%[10.9 µM]	23%	32µM*	?
SMILES	Imprint erasure	p53ts 32C tox	p53ts 39C kill	IkB signaling
Cc1csc2nc(-c3cccc(NC(=O)c4ccccc4F)c3)cn12	7%[10.9 µM]	?	6.3µM*	?
COc1cc(NC(=O)c2cc3c(s2)-c2ccccc2OC3)cc(OC)c1OC	-9%[10.9 µM]	13µM*	?	?
CCc1ccc(-n2c(=O)c3c(C)c(C(=O)N(C)C)sc3n(CC(=O)Nc3cc(Cl)ccc3C)c2=O)cc1	16%[10.9 µM]	4%	23%	9%
c1ccc2c(c1)CCCC2NC1=NCCC1 (stereo unspecified)	6%	-2%	5%	0%
O=S(=O)(c1cccc(Cl)c1)n1c(/C=C/c2ccccc2Cl)nc2ccccc21	-84%[10.9 µM]	1.3µM*	1µM*	6%
Cc1cc(-c2ccc(N=Nc3ccc4c(S(=O)(=O)O)cc(S(=O)(=O)O)c(N)c4c3O)c(C)c2)ccc1N=Nc1ccc2c(S(=O)(=O)O)cc(S(=O)(=O)O)c(N)c2c1O	-44%	13µM*	16µM*	?
COc1ccc(-c2cn(-c3ccc(C)cc3)c(S(=O)(=O)CC(=O)Nc3ccc(F)cc3)n2)cc1	-11%[10.9 µM]	-7%	-25%	?
N#CC1(O)CCCCC1	4%	-12%[1.84 µM]	5%	-1%
CCOc1ccc(-c2cc(C(=O)NCCc3ccc(C)cc3)c3ccccc3n2)cc1	-13%[10.9 µM]	-20%	16µM*	-2%
Cc1ccc(CNC(=O)c2nc(SCc3ccccc3C)ncc2Cl)cc1	-10%[10.9 µM]	-3%	-8%	?
CCOC(=O)C1CCN(c2cc(C)nc3c(-c4ccccc4OC)c(C)nn23)CC1	-21%[10.9 µM]	14%	20%	21%
Cc1cc(=O)c2c(O)c3c(O)cc(O)c4c5c(O)cc(O)c6c(O)c7c(=O)cc(C)c8c1c2c(c34)c(c65)c78	-25%	/	/	/
Cc1ccc(Cn2cc(S(=O)(=O)c3ccc(C)cc3)c(=O)c3cc(F)c(N4CCCC4)cc32)cc1	/	1%	/	/
O=C(CSc1nc(-c2cccc(Cl)c2)nc2cc(=O)[nH]n12)Nc1ccccc1	14%[10.9 µM]	6%	-4%	?
COc1cccc(-c2cc(C(=O)Nn3cnnc3)c3ccccc3n2)c1	-21%	4µM*	5µM*	4%
C=Cc1ccc(Cn2nc(-c3ccc(C)c(S(=O)(=O)N(CC)CC)c3)ccc2=O)cc1	-11%[10.9 µM]	11%	20%	?
Cc1cccc(-n2ncc3c(N4CCCC(C)C4)ncnc32)c1 (stereo unspecified)	-40%[10.9 µM]	4µM*	2.5µM*	?
CC(C)CC(C(=O)NCc1ccc(F)cc1)N1Cc2ccccc2C1=O (stereo unspecified)	/	5%	/	/
COc1cccc(NC(=O)CSc2nnc(NC(=O)NC3CCCCC3)s2)c1	?	11µM*	13µM*	?
CO[C@@H]1COC(=O)[C@@H](CCSC)NC(=O)C/C=C\[C@@H](C)COC(=O)CCC[C@H]1C	/	7%[9.22 µM]	-17%[9.22 µM]	/
Cc1ccc(-n2nc(C)c(C(=O)NCCCN3CCN(c4ccccc4F)CC3)c2-n2cccc2)cc1	-18%[10.9 µM]	-9%	13µM*	?
COc1ccccc1N1CCN(Cc2nc(-c3cc(OC)c(OC)c(OC)c3)no2)CC1	-14%[10.9 µM]	2%	-10%	?
Cc1ccc(C2c3c(-c4ccccc4O)n[nH]c3C(=O)N2CCCO)cc1 (stereo unspecified)	-10%[10.9 µM]	19%	1%	?
CC(C)Cc1nn2cc(-c3cccc(Br)c3)nc2s1	-25%[10.9 µM]	13µM*	10µM*	?
O=C(COC(=O)c1ccco1)Nc1ccc2c(c1)OCCO2	-2%	3%	-2%	0%
